Most compounds without a hit are left out; they make up all but 19% or so of the library.
IL1B secr inh = inhibitors of inflammasome signaling (IL-1 beta secretion). activity change, % at 57.5 µM. 360,000 compounds, 4.7% hits. THP-1 LPS/ATP IL-1B secretion, AlphaLISA, 16 h; active compounds read low; in the data active = activity change below about -50%; inconclusive = mostly about -30% to -49%
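Secreted IL-1B measured by AlphaLISA bead assay after 16 h compound exposure of THP-1 cells; compounds (final up to 57.5 uM) added 1 h before LPS (250 ng/mL) and ATP (1.25 mM) stimulation; lower signal means less secretion.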
ELG1 DNA repair = ELG1-dependent DNA repair inhibition. 330,000 compounds, 2.3% hits. Potency, µM (series often up to 46.1 µM), for the others: at the top dose activity change, negative = inhibition, usual class: inhibitors. HEK293T ELG1-luciferase reporter, luminescence, 16 h; DNA damage induced by 5-fluorouridine; also: potency is read from the fitted curve at half-maximal effect; nearly all actives have a fitted effect of over 55% in size
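Step one: seed 2,000 cells per well. Step two: pin-transfer compound or DMSO alongside 5-fluorouridine. Step three: incubate 16 hr, 37 °C, 5% CO2. Step four: add ONE-Glo, wait 30 min, read luminescence.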
HT1080 IDH1KD tx = kills HT-1080 cells with IDH1 knockdown. Potency, µM (highest dose often 46.1 µM), without a hit: top-dose activity, negative = toxicity, actives largely listed as cytotoxic. 360,000 compounds, 2% hits. AID 686971. HT-1080 IDH1 knockdown viability, ATP luminescence, 48 h;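 also: potency is read from the fitted curve at half-maximal effect; 0% = DMSO wells and -100% = cell-free medium wells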
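Knockdown cells (IDH1KD HT-1080) received compounds 2 h after plating at 750 cells/well and were kept 48 h at 37 °C in 5% FBS RPMI. A CellTiter-Glo luminescence read gave % activity for curve fitting.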
DT40 TDP1 no CPT = qHTS for Inhibitors of human tyrosyl-DNA phosphodiesterase 1 (TDP1): qHTS in cells in absence of CPT | DT40 Tdp1-/- hTDP1 cells, no CPT, ATP luminescence, 48 h | Potency, µM (top dose mostly 46.2 µM), for inactives: top-dose activity change, negative = growth inhibition, usual class: inhibitors | 420,000 compounds, 15% hits; also: potency is read from the fitted curve at half-maximal effect; nearly all actives have a fitted effect of over 55% in size
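Chicken DT40 Tdp1-/- cells stably complemented with human TDP1 were seeded at 400 cells/well with DMSO in place of 20 nM camptothecin. After compound pinning, cells grew at least 48 hr at 37 °C; viability read by CellTiter-Glo luminescence.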
DT40 TDP1 CPT = growth inhibition of DT40 Tdp1-/-;hTDP1 cells with camptothecin (screen for TDP1 inhibitors); 420,000 compounds, 12% hits; chicken DT40 Tdp1-/-;hTDP1 cells + 20 nM CPT, ATP luminescence, 48 h; Potency, µM (titrated, usually from 46.2 µM), for the others: at the highest dose activity change, negative = growth inhibition, most hits filed as inhibitors; also: potency is read from the fitted curve at half-maximal effect; nearly all actives have a fitted effect of over 55% in size
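Chicken DT40 Tdp1-/- cells complemented with human TDP1, 400 cells/well, exposed to compounds plus 20 nM camptothecin for at least 48 h at 37 C; viability read as ATP content by CellTiter-Glo luminescence.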
HT1080-NT tox = kills 2HG-producing HT-1080-NT fibrosarcoma cells; 360,000 compounds, 1.6% hits; HT-1080-NT fibrosarcoma viability, CellTiter-Glo ATP luminescence, 48 h; Potency, µM (highest dose often 46.1 µM), without a hit: at the top dose activity, negative = less viability, hits mostly cytotoxic;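 also: NT is the 2HG producing partner of a matched IDH1 knockdown line; potency is read from the fitted curve at half-maximal effect; 0% = DMSO-treated cells and -100% = media-only wells without cells; nearly all actives have a fitted effect of over 55% in size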
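Read-out is CellTiter-Glo luminescence after 10 minutes at room temperature, following 48 hours' compound treatment of HT-1080-NT cells (750 cells/well, RPMI, 5% FBS, 37 degrees C).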
Numbers without * were called inactive; ? = inconclusive; · = not tested or not shown. Unless noted, calls follow the shape of the dose curve; as a rule, active = well fitted curve in the direction sought with a large enough effect; inconclusive = small, poorly fitted or top-dose-only effect, or another doubt; inactive = no such curve, though single readings can be large; an effect the other way counts as inactive or inconclusive. Unless noted, % is scaled to controls: 0 for no effect and ±100 for the full control effect.

SMILES | IL1B secr inh | ELG1 DNA repair | HT1080 IDH1KD tx | DT40 TDP1 no CPT | DT40 TDP1 CPT | HT1080-NT tox
Cc1c(CC(=O)N[C@H](C(=O)O)C(C)C)c(=O)oc2cc3c(cc12)CCC(C)(C)O3 | 16 | ? | 16% | 23µM* | ? | 19%
CCn1c(CN2CCC(C)CC2)nc2cc(NC(=O)COc3ccc([N+](=O)[O-])cc3)ccc21 | · | · | · | -19% | -20% | ·
CCn1c(O)c(C2=c3ccccc3=NC2=O)c2cc(Br)ccc21 | -64* | ? | 9% | 12µM* | 6.5µM* | 9%
CCCC1(C2CCCC2)NC(=O)NC1=O (centres undefined) | 13 | · | 7% | -4% | -4% | 7%
COc1ccccc1OCC(=O)Nc1ccc(S(=O)(=O)Nc2onc(C)c2C)cc1 | 12 | -13% | -13% | 11% | -9% | -14%
CC(=O)c1cccc(NC(=O)Cn2cc(C(=O)c3cccc(Cl)c3)c(=O)c3ccc(C)nc32)c1 | · | · | · | -1% | -2% | ·
CCOc1ccccc1N1CC(C(=O)N(Cc2nnc(-c3ccccc3Cl)o2)C2CC2)CC1=O (centres undefined) | -13 | 0% | 4% | ? | ? | 3%
COc1ccccc1CC1S/C(=N/N=C/c2ccco2)NC1=O (centres undefined) | 11 | -5% | -1% | 6.5µM* | ? | -14%
COc1cc(/C=C/C(=O)N(Cc2ccccc2)c2ccccn2)cc(OC)c1OC | 0 | ? | 1% | 29µM* | ? | -4%
COc1cc(OC)c(NC(=O)/C=C/C(=O)O)cc1Cl | · | 5% | 10% | 8% | 3% | 12%
COc1ccc(C(C)(O)c2nc(-c3ccc(S(C)(=O)=O)cc3)cs2)cc1 (centres undefined) | -5 | · | 17% | 23µM* | ? | 13%
O=C(c1ccc2c(c1)CCC2)N1CCN(Cc2ccccc2)CC1 | -18 | · | -6% | ? | ? | -6%
CSc1nc2sc3c(c2c(=O)n1-c1ccc(F)c(Cl)c1)CCN(C(C)=O)C3 | · | · | · | 3% | -10% | ·
C[C@@H]1CCCCO[C@H](CN(C)S(=O)(=O)c2ccccc2)[C@@H](C)CN([C@H](C)CO)C(=O)c2cc(NC(=O)Cc3ccccc3)ccc2O1 | -1 | · | -5% | ? | 21µM* | 4%
COc1ccc2c(c1)OCC(Cc1ccc(OC)c(OC)c1)C2=O (centres undefined) | · | · | · | 13µM* | ? | ·
CCOc1ccc(-n2c(C)c(C(C)=O)c3cc(O)ccc32)cc1 | -8 | ? | 0% | ? | ? | -14%
CCN(CC)S(=O)(=O)c1cccc(NC(=O)CN(C)C2CCCCC2)c1 | 11 | -16% | -6% | 15µM* | ? | -18%
COc1cccc(N2CCN(C(=O)c3cnn(-c4ccccc4Cl)c3C3CCN(C(=O)OC(C)(C)C)CC3)CC2)c1 | · | · | · | 21µM* | ? | ·
COc1ccc(C2(CNC(=O)C(=O)Nc3cccc(C(F)(F)F)c3)CCCC2)cc1OC | · | · | · | 18µM* | 21µM* | ·
CC(C)(C)c1ccc(C(=O)c2c[nH]c(C(=O)NCCCN3CCOCC3)c2)cc1 | 12 | 17% | -3% | 18µM* | ? | 4%
c1ccc(-c2nc(SCC3CCCCO3)n[nH]2)cc1 (centres undefined) | · | · | · | ? | 8% | ·
COc1ccc(CC(=O)N(Cc2ccccc2)c2ccc(C)cc2)cc1OC | 12 | 30% | -10% | ? | ? | -1%
Nc1nn(-c2ccccc2)c(N)c1N=Nc1ccc2c(c1)OCO2 | -97* | ? | 6.5µM* | 4.1µM* | 3.7µM* | 18µM*
O=C(Nc1cccc(F)c1)N1CCC2(CCNCC2)CC1 | · | · | · | ? | -26% | ·
C=CCNc1nc(Cl)nc(NCc2ccco2)n1 | 6 | 2% | 10% | -5% | -22% | 8%
SMILES | IL1B secr inh | ELG1 DNA repair | HT1080 IDH1KD tx | DT40 TDP1 no CPT | DT40 TDP1 CPT | HT1080-NT tox
CCOc1ccc(CSC2=NCCN2)cc1Cl | -19 | -2% | -17% | 15µM* | ? | ?
O=C(c1cc(Cl)ccc1OCc1ccccc1)N1CCOCC1 | 6 | 18% | 0% | -3% | -8% | 1%
COc1ccc2cc(/C(C)=N/NC(=O)c3cc(C)oc3C)ccc2c1 | -26 | · | 6% | ? | ? | 11%
Cc1ccc(C(=O)CC2(O)C(=O)N(C)c3ccccc32)s1 (centres undefined) | 0 | 16% | 0% | 1% | ? | 5%
CCOc1ccc(NC(=O)CN(C)C(=O)c2cn3ccccc3n2)cc1OCC | 14 | 11% | -4% | -2% | -15% | 8%
S=c1[nH]nc(C2CCCCC2)n1/N=C/c1c(Cl)cccc1Cl | 9 | 2% | -17% | 17% | ? | -14%
Cc1cnn(CCC(=O)NNC(=S)Nc2ccc(F)cc2)c1 | 1 | ? | 13% | -12% | -4% | 8%
COc1ccc(C(=O)Nc2ccc(NC(=O)c3cccs3)cc2)cc1OC | · | · | · | 18µM* | ? | ·
CCCC[C@@H]1CNC(=S)N1CCCC | 18 | -6% | 14% | -16% | ? | 7%
CCSc1nnc(NC(=O)C(CC)(C(F)(F)F)C(F)(F)F)s1 | -19 | ? | ? | 18µM* | ? | ?
CCOc1ccc(-c2nnc(SCC(=O)NCc3ccccc3Cl)o2)cc1 | · | · | · | -28% | -24% | ·
O=C(CCCSc1ccccc1)Nc1nc(-c2ccccn2)cs1 | 30 | ? | -9% | 16µM* | 29µM* | -12%
Cn1cnc2c(=O)oc3ccc(S(=O)(=O)N4CCN(c5cccc(C(F)(F)F)c5)CC4)cc3c21 | · | · | · | 3% | -7% | ·
Cc1ccc(-c2c(CN3CCN(c4cc(Cl)ccc4C)CC3)csc2C)cc1 | · | · | · | ? | 16µM* | ·
Cc1nc2ccccc2n1CCCOc1ccccc1 | 10 | ? | ? | 23µM* | ? | -11%
Cc1sc(C(C2C(=O)CC(C)(C)CC2=O)C2C(=O)CC(C)(C)CC2=O)cc1[N+](=O)[O-] | -94* | ? | -5% | 23µM* | ? | -17%
COc1ccc(/C=N/NC(=O)c2cccc3ccccc23)c(OC)c1OC | 6 | · | 16µM* | ? | ? | ?
COc1ccc(-c2ccnc3nc(N4CCN(c5ccccc5)CC4)nn23)cc1 | -10 | 7% | -12% | 21µM* | ? | 1%
C[C@](O)(C(=O)Nc1ccc(S(=O)(=O)c2ccccc2)cc1)C(F)(F)F | · | · | · | ? | -4% | ·
CC(C)Cn1c(N)c(C(=O)COC(=O)C2CC(=O)N(Cc3ccccc3Cl)C2)c(=O)n(C)c1=O (centres undefined) | -61* | ? | -12% | 16µM* | ? | ?
Cc1ccc(C)c(-c2nc3ccc(N)cc3[nH]2)c1 | 65 | ? | -14% | 15µM* | 23µM* | 0%
COc1ccc(C(C(=O)NC2CCCCC2)N(CC2CCCO2)C(=O)C2COc3ccccc3O2)cc1OC (centres undefined) | 4 | 9% | -7% | ? | -26% | -7%
C[C@H]1CN(S(=O)C(C)(C)C)[C@H](CCO)/C1=C\CCO (some centres undefined) | -4 | · | 8% | 9% | 26% | 2%
